Several values for one entry are separate records, joined by “and”; a condition that tells them apart may be missing. Identical values can stand only once. Activity calls are given as the source filed them. Unless noted, the rule behind the calls is not given here.
What was measured:
[1] = compounds altering circadian rhythm period length – cell-based, LOPAC library, luminescence reporter (AID 2774); conditions: circadian reporter cells, at 7 µM, actives lie on both sides;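 note: values are relative to mean of DMSO wells on each plate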
[2] = tested on: Hepatitis C virus NS3 helicase; test: blockers of NS3h binding to ssDNA – biochemical, fluorescence polarization, LOPAC1280 library, primary screen (AID 687035; in the data active = inhibition above about 37%); conditions: Purified HCV NS3 helicase, Cy5-dT15 ssDNA binding fluorescence polarization; stronger effect = higher value; concentration not given here
[3] = compounds altering Cy5-DNA-NS3h complex signal – biochemical, LOPAC1280, artefact control for HCV NS3 helicase inhibitor project (AID 687037); conditions: Cy5-DNA-NS3h complex fluorescence interference counterscreen
[4] = tested on: Aerobactin synthetase IucA (Klebsiella pneumoniae); test: inhibition of K. pneumoniae IucA enzyme – biochemical, Tocris library, absorbance (AID 1345561); conditions: purified IucA enzyme assay, absorbance (OD) read-out; stronger effect = lower value;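 tested at 8 µM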;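 note: 100% = enzyme without compound and 0% = no enzyme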
[5] = chitosan synthesis blockers in C. neoformans – flow cytometry, Cibacron Brilliant Red staining (AID 1347148); conditions: Cryptococcus neoformans chitosan, stronger effect = lower value; at 10 µM unless noted;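 note: compound exposure lasted three days at 37 degrees C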
[6] = blockers of cellular phospholipid synthesis – cell-based, LOPAC library, screen 4, primary screen (AID 1347384); conditions: animal cells, phospholipid biosynthesis inhibition screen; at 10 µM
[7] = galactose survival enhancers in mitochondrial complex I cybrids – cell-based, galactose medium, ATP luminescence, primary screen (AID 1645843;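 active = z-score of at least 1.8 in each of two replicates, scored against plate mean and spread of sample wells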;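 note: positive z means more ATP and so rescue of galactose-driven cybrid death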); conditions: complex I mutant cybrid cells, 72 h, stronger effect = higher value
[8] = P. berghei load reduction in hepatocytes – cell-based, HepG2, luciferase luminescence, HepG2 viability, primary screen (AID 624349; in the data active = parasite load remaining mostly below about 12%, no sharp cut-off; inactive = mostly above about 10%;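 note: 100% = mean of DMSO negative control wells on the same plate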); conditions: P. berghei liver stage in HepG2, luciferase luminescence, concentration not given here; parasite load remaining: stronger effect = lower value; viability: measured here: HepG2 viability without parasites
[9] = viability loss with induced miR-34 in A549 – imaging, A549 dox-inducible miR-34, nuclei and caspase counts, primary screen (AID 1347080;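 active = compounds whose cell count with miR-34 switched on is under 0.7 times the count with it off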); conditions: A549 miR-34 inducible, Hoechst nuclei count, 48 h
[10] = MELAS cybrid and Rieske KO viability enhancers – cell-based, MELAS cybrids, Rieske KO mouse fibroblasts, CellTiter-Glo, primary screen (AID 1508586;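 active = mean z-score across replicates of 1.96 or higher in either the MELAS or the Rieske mutant cell line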;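 note: z relative to plate mean and SD of compound and empty wells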); conditions: low glucose
[11] = compounds altering viability of human ES cells (AID 493140); conditions: human embryonic stem cell survival screen; stronger effect = higher value;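 note: cells exposed to compounds for four days before counting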
[12] = stronger effect = lower value, cell number ratio, induced over uninduced
[13] = measured here: relative caspase fold change +Dox/-Dox
[14] = measured here: total cells with miR-34 induction, stronger effect = lower value
[15] = measured here: total cells without miR-34 induction
[16] = MELAS cybrid survival, CellTiter-Glo 48 h, stronger effect = higher value
[17] = Rieske KO mouse fibroblast survival, CellTiter-Glo 72 h

## O=[N+]([O-])c1cccc2c(Br)[nH]nc12
[1]
  period change: -0.085 h (inactive)
[2]
  inhibition: -1% (inactive)
[3]
  fluorescence ratio (interference): 0.9 (inactive)
[4]
  remaining activity: 94.1% (inactive)
[5]
  fold fluorescence: 16.8 [at 206.6 µM] (inactive)
[6]
  outcome: inactive
[7]
  z-score: 1.04 (inactive) and -0.23 (inactive)

## CN/C(=C/[N+](=O)[O-])NCCSCc1ccc(CN(C)C)o1
[8]
  parasite load remaining: 43.4% (inactive) and 51.6% (inactive)
  viability: 47.5% and 107%
[4]
  remaining activity: 114% (inactive)
[9]; [12]
  fold change: 0.9 (inactive) and 0.849 (inactive) and 0.891 (inactive)
[9]; [13]
  fold change: 0.927 and 0.503 and 1.27
[9]; [14]
  cell count: 8480 and 7980 and 9140
[9]; [15]
  cell count: 9410 and 10300
[10]; [16]
  z-score: -0.0746 (inactive) and -0.291 (inactive)
[10]; [17]
  z-score: -0.171 and 0.538
[7]
  z-score: -0.09 (inactive) and 0.3 (inactive)

## CC(C)(C)c1ccc(/C=C/C(=O)Nc2ccc3c(c2)OCCO3)cc1
[2]
  inhibition: -1% (inactive)
[3]
  fluorescence ratio (interference): 1 (inactive)
[4]
  remaining activity: 109% (inactive)
[9]; [12]
  fold change: 1.15 (inactive) and 1.27 (inactive)
[9]; [13]
  fold change: 0.847 and 0.54
[9]; [14]
  cell count: 4930 and 3950
[9]; [15]
  cell count: 4270 and 3100
[6]
  outcome: inactive
[7]
  z-score: -1.38 (inactive) and -0.7 (inactive)

## COC(=O)C1=C(C)NC(C)=C([N+](=O)[O-])C1c1ccccc1C(F)(F)F (centres undefined)
[1]
  period change: 0.05 h (inactive)
[2]
  inhibition: -5% (inactive)
[3]
  fluorescence ratio (interference): 0.9 (inactive)
[4]
  remaining activity: 124% (inactive)
[9]; [12]
  fold change: 1.01 (inactive) and 1 (inactive) and 0.845 (inactive)
[9]; [13]
  fold change: 1.21 and 1.49 and 0.884
[9]; [14]
  cell count: 9160 and 5080 and 7400
[9]; [15]
  cell count: 9050 and 5080 and 8750
[6]
  outcome: inactive
[7]
  z-score: -0.7 (inactive) and -0.625 (inactive)

## CCc1ccc2c(-c3cccc(Cl)c3)nc(=O)n(CC)c2n1
[2]
  inhibition: -2% (inactive)
[3]
  fluorescence ratio (interference): 1 (inactive)
[4]
  remaining activity: 124% (inactive)
[9]; [12]
  fold change: 1.11 (inactive) and 0.913 (inactive)
[9]; [13]
  fold change: 1.55 and 0.664
[9]; [14]
  cell count: 9380 and 8340
[9]; [15]
  cell count: 8460 and 9140
[6]
  outcome: inactive
[7]
  z-score: 1.02 (inactive) and -0.175 (inactive)

## O=S(=O)(c1ccccc1)N(CC(F)(F)F)c1ccc(C(O)(C(F)(F)F)C(F)(F)F)cc1
[4]
  remaining activity: 101% (inactive)
[9]; [12]
  fold change: 0.946 (inactive) and 1.36 (inactive) and 0.863 (inactive)
[9]; [13]
  fold change: 0.813 and 0.647 and 1.59
[9]; [14]
  cell count: 5490 and 6260 and 4300
[9]; [15]
  cell count: 5810 and 4590 and 4980
[10]; [16]
  z-score: -0.346 (inactive)
[10]; [17]
  z-score: -0.159
[7]
  z-score: -0.605 (inactive)

## Cn1cnc2c(NCc3ccccc3)nc(NCCO)nc21
[1]
  period change: 0.235 h (inactive)
[11]
  survival: 92.8 (inactive)
[2]
  inhibition: -2% (inactive)
[3]
  fluorescence ratio (interference): 0.9 (inactive)
[4]
  remaining activity: 120% (inactive)
[5]
  fold fluorescence: 4.59 [at 167.6 µM] (inactive)
[6]
  outcome: inactive
[7]
  z-score: 0.355 (inactive) and 0.005 (inactive)

## Nc1ncnc2n[nH]c(Nc3ccc(F)cc3)c12
[8]
  parasite load remaining: 34.8% (inactive)
  viability: 85.8%
[2]
  inhibition: -5% (inactive)
[3]
  fluorescence ratio (interference): 1 (inactive)
[4]
  remaining activity: 105% (inactive)
[10]; [16]
  z-score: -0.494 (inactive)
[10]; [17]
  z-score: 0.733
[7]
  z-score: 0.375 (inactive) and 0.16 (inactive)

Source: PubChem BioAssay
